High-throughput results from PubChem BioAssay.
Sampled rows, rich in hits. Any-hit rate of the full collection: about 3%.
PAFAH1B2 FP inh: inhibitors of human PAFAH1B2 | recombinant PAFAH1B2, FP-rhodamine activity probe, fluorescence polarization | P68402 | inhibition, % at 3.39 µM | actives 1.2% (n = 340,000) | AID 492953;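 active means inhibition above the mean of all tested compounds plus 3 SD, cut at about 24% in these data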;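 further: 0% = enzyme with DMSO and 100% = wells lacking PAFAH1B2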
Target sequence (P68402 whole entry, looked up): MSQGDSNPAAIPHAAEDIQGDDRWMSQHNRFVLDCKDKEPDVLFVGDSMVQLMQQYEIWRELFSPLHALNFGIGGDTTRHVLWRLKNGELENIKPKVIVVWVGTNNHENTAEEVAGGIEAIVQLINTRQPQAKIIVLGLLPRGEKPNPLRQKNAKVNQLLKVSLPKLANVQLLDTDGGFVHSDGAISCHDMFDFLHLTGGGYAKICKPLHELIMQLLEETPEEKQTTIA
ATG4B inh: blocks human ATG4B protease cleavage of LC3 substrate; Q9Y4P1; ATG4B cleavage of LC3-PLA2, NBD-HPC fluorescence, 1 h; actives 0.51% (n = 340,000); AID 504462; inhibition, % at 8.33 µM; in the data active means inhibition above about 40%
PAFAH2 inh: inhibitors of human PAFAH2; actives 0.99% (n = 340,000); AID 492956; inhibition, % at 3.39 µM; recombinant PAFAH2, FP-rhodamine activity probe, fluorescence polarization; Q99487;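 active means inhibition above the mean over all tested compounds plus 3 SD, cut at about 30% in these data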;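 further: inhibitors block probe labeling of enzyme so polarization drops; 0% = enzyme with DMSO and 100% = wells lacking PAFAH2 protein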
DAGLB inhibitor: diacylglycerol lipase beta (human) inhibition | Q8NCG7 | HEK293T DAGLB membrane lysate, EnzChek fluorogenic substrate | inhibition, % at 5.17 µM | actives 0.059% (n = 340,000); in the data active means inhibition above about 34%;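 further: 0% = enzyme with vehicle and 100% = wells lacking enzyme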
PAFAH1B3 FP inh: blocks human PAF acetylhydrolase 1B catalytic subunit 3; recombinant PAFAH1B3, FP-rhodamine probe, fluorescence polarization; inhibition, % at 3.39 µM; actives 0.28% (n = 340,000); AID 492972;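 active means inhibition above the screen-wide average of all tested compounds plus 3 SD, cut at about 25% in these data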;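 further: 0% = enzyme with DMSO only and 100% = wells lacking PAFAH1B3 protein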
pPAFAH FP inh: inhibitors of human plasma PAF acetylhydrolase (pPAFAH) | recombinant pPAFAH, FP-rhodamine probe fluorescence polarization | inhibition, % at 3.39 µM | actives 1.5% (n = 330,000) | Q13093 | AID 463082;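 active means inhibition above the mean inhibition across the screen plus 3 SD, cut at about 25% in these data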;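 further: inhibitors block binding of the rhodamine activity-based probe so polarization drops; 0% = enzyme with DMSO and 100% = wells lacking pPAFAH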
Target sequence (Q13093 whole entry, looked up): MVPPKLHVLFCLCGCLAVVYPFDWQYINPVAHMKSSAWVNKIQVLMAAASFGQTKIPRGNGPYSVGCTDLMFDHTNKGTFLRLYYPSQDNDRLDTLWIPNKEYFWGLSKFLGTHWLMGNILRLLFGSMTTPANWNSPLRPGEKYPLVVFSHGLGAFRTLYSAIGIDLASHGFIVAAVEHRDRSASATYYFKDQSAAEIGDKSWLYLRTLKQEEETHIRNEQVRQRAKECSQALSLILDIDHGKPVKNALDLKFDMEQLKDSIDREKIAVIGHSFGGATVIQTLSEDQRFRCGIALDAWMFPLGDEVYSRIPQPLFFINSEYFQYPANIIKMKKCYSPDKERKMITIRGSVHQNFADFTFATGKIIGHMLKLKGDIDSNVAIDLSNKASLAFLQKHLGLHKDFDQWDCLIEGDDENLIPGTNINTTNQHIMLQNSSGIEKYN
PAFAH2 confirm: PAFAH2 (human) inhibition, confirmed | inhibition, % at 3.39 µM | actives 65% (n = 2,300) | recombinant PAFAH2, FP-rhodamine activity probe, fluorescence polarization | shares compounds with PAFAH2 inh;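 active means mean inhibition over three repeats above a set limit taken from the earlier primary screen, cut at about 30% in these data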;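 further: inhibitor blocks binding of rhodamine activity probe so polarization falls; 0% = enzyme with DMSO and 100% = wells lacking PAFAH2 protein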
Numbers without * were called inactive; . = not tested or not shown.

SMILES	PAFAH1B2 FP inh	ATG4B inh	PAFAH2 inh	DAGLB inhibitor	PAFAH1B3 FP inh	pPAFAH FP inh	PAFAH2 confirm
O=C(COC(=O)c1ccc2c(c1)OCO2)Nc1ccccc1Cl	5.9	5.2	58.2*	-7.9	5.0	0.8	43.9*
CCN(CC)S(=O)(=O)c1cccc(NC(=O)COC(=O)/C=C/c2ccco2)c1	0.4	-12.5	33.2*	-1.2	0.9	15.4	24.5
CCN(CC)S(=O)(=O)c1ccc(O)c(C(=O)OCC(=O)N2c3ccccc3CC2C)c1 (stereo not drawn)	16.2	2.7	75.4*	-1.8	2.3	16.3	74.7*
CN(C)c1cccc(C(=O)OCC(=O)Nc2ccccc2-c2ccccc2)c1	-1.6	10.3	3.5	-7.4	0.3	6.0	.
O=C(NCCc1ccccc1)C1CC(=O)N(C2CCCC2)C1 (stereo not drawn)	5.6	-6.3	7.4	-2.8	5.5	1.4	.
CCn1c(=O)c2cc(C(=O)N3CCN(C)CC3)sc2c2ccccc21	3.8	-2.4	7.0	-0.3	2.4	-0.4	.
O=C(COC(=O)/C=C/c1ccco1)Nc1cccc([N+](=O)[O-])c1	3.5	0.9	84.0*	-0.4	10.5	6.7	84.5*
COc1ccccc1NS(=O)(=O)c1ccc(O)c(C(=O)OCC(=O)c2ccc(Cl)cc2Cl)c1	13.1	8.8	37.9*	1.1	4.2	9.8	23.1
O=C(Nc1ccccc1-c1ccccc1)NC1CC2CCCC(C1)N2CCc1ccccc1 (stereo not drawn)	0.3	7.0	-2.4	-2.1	11.6	-3.6	.
CC1CCCCC1NC(=O)COC(=O)c1ccc2c(=O)n3c(nc2c1)CCC3 (stereo not drawn)	1.7	-4.8	8.7	-1.1	11.7	-7.1	.
O=C1CN(C(=O)COc2ccc(Br)cc2Br)c2ccccc2N1	2.8	-4.7	-3.0	-1.0	4.0	2.7	.
CCCCCCC(=O)Nc1c(O)c2ccccc2[nH]c1=O	10.2	-1.1	41.5*	-0.7	11.2	2.0	22.4
COc1cccc(NC(=O)COC(=O)c2ccccc2SCC(=O)N2CCCC2)c1	-1.2	-4.0	81.6*	-1.9	1.4	2.7	81.2*
CCc1ccc([C@H]2C(C(=O)O)=C[C@@H](CC3CCCC3)N2S(=O)(=O)c2ccc(C)cc2)cc1	14.2	10.5	9.6	5.2	6.6	13.3	.
CCCOc1ccccc1/C=C(\C#N)C(=O)Nc1cccc(C)n1	2.1	0.0	57.6*	-2.7	8.8	3.0	51.9*
NS(=O)(=O)c1cccc(NC(=O)COC(=O)c2ccccc2SCC(=O)N2CCCC2)c1	0.7	-3.2	40.2*	1.7	16.6	3.3	35.5*
Cc1cc2nc(CS(=O)(=O)c3ccccc3)cc(=O)n2[nH]1	8.6	-14.2	16.4	3.4	2.4	2.8	.
CCCc1cc(=O)[nH]c(SCC(=O)Nc2c(C)n(C)n(-c3ccccc3)c2=O)n1	1.6	2.0	0.8	-0.3	6.1	3.6	.
OCC1OC(Oc2c[nH]c3ccccc23)C(O)C(O)C1O (stereo not drawn)	2.7	2.4	-2.2	1.2	22.0	-4.7	.
CN(C)S(=O)(=O)c1cccc(C(=O)OCC(=O)NCc2ccccc2)c1	2.4	8.2	29.9*	2.9	3.8	15.1	13.0
COc1cc(C(=O)Nc2ccc(N3CCN(C(=O)c4ccc(C)cc4)CC3)cc2)cc(OC)c1OC	1.4	-9.1	-7.1	3.0	4.8	-0.1	.
CCOC(=O)C1=CN(Cc2ccco2)S(=O)(=O)NC1c1ccc(Br)cc1F (stereo not drawn)	4.1	4.0	14.4	-4.0	1.5	11.7	7.6
CN(Cc1ccco1)C(=O)c1cc2c(s1)-c1ccc(Cl)cc1S(=O)(=O)C2	-1.4	-3.3	51.1*	2.0	3.3	1.8	-10.4
CN(C(=O)COC(=O)c1ccc(Cl)s1)C1(C#N)CCCCC1	0.2	3.0	30.1*	-1.6	-7.0	.	13.3
Cc1nc(C(N)=O)c(N)n1CCc1ccccc1	0.5	4.2	7.6	-2.4	4.1	4.9	.
SMILES	PAFAH1B2 FP inh	ATG4B inh	PAFAH2 inh	DAGLB inhibitor	PAFAH1B3 FP inh	pPAFAH FP inh	PAFAH2 confirm
OCCC1CN(Cc2ccc3c(c2)CCO3)CCN1Cc1ccc(F)cc1 (stereo not drawn)	0.9	7.8	2.8	-0.6	1.2	-1.8	.
CCOc1ccc(C(=O)OCC(=O)NCC2CCCO2)cc1 (stereo not drawn)	5.3	-6.9	48.0*	-4.4	6.6	3.3	28.1
CCOCCCNC(=O)c1ccc2c(c1)ncn2-c1ccccc1OC	2.7	-1.1	-0.2	-1.5	-4.6	4.1	.
CC(C)CNC(=O)COC(=O)c1n[nH]c2ccccc12	3.8	-3.4	55.6*	-1.7	7.2	0.9	38.7*
CC(C)(C)NC(=O)COC(=O)c1ccc(O)cc1	0.3	-1.7	64.0*	-1.7	1.3	4.2	53.1*
CCOc1ccc(C(=O)OCC(=O)NC(C)C)cc1	-0.9	-7.7	55.4*	-0.7	-0.3	2.2	42.8*
Cc1c(C(=O)OCC(=O)NCC2CCCO2)oc2ccccc12 (stereo not drawn)	7.8	-4.0	5.7	-0.6	14.4	6.0	.
O=C1C=CC(=O)C(CNc2ccc(C(=O)OCc3ccccc3)cc2)=C1	8.0	14.8	58.9*	6.0	15.1	.	37.0*
COc1ccc(C)cc1NC(=O)COC(=O)c1c(C)noc1C	-2.6	-2.9	45.8*	-1.8	4.7	-1.3	-0.7
CCC(NC(C)C)C(O)c1ccc(O)c(O)c1 (stereo not drawn)	4.2	-1.2	1.3	1.1	7.3	5.5	.
O=C(COC(=O)C12CC3CC(CC(C3)C1)C2)Nc1ncc(Cl)cc1Cl	14.5	15.2	43.4*	-4.4	3.6	20.5	25.6
CCOc1ccc(CCNC(=O)COC(=O)c2ccc(OC)c(OC)c2OC)cc1OCC	1.6	-4.2	20.4	-1.2	2.1	3.0	.
CC(NC(=O)COC(=O)CC(c1ccccc1)c1ccccc1)c1ccccc1 (stereo not drawn)	8.8	-11.7	59.4*	-3.0	1.0	6.1	47.3*
Cc1ccc(C(=O)OCC(=O)c2ccc(Cl)s2)s1	2.3	12.9	74.0*	-15.2	0.8	15.7	65.9*
Cc1nc(NC(=O)COC(=O)c2ccc(CO)cc2)c(Cl)cc1Cl	-0.6	-3.8	44.2*	0.4	6.6	-0.7	23.1
Cc1ccc(S(=O)(=O)N2CCOCC2)cc1NC(=O)COC(=O)c1cccc(Cl)c1Cl	3.1	-16.4	41.3*	-4.0	-0.8	.	26.8
COc1ccccc1N1CCN(C(=O)CCNS(=O)(=O)c2cc(Br)cnc2N)CC1	-0.5	5.3	10.0	5.9	1.9	3.2	.
CC1C(=O)N2CCCc3cc(NC(=O)c4ccccc4F)cc1c32 (stereo not drawn)	5.2	6.5	1.0	2.6	4.4	4.7	.
